Laboratory results taken from PubChem BioAssay AID651658 (Broad Institute, 2012).
The whole screen tested about 340,000 compounds, of which about 5,100 (1.5%) were called active. The list comes from a sample in which actives are over-represented; it also holds similar structures and randomly drawn compounds. Values without a mark were called inactive.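 The calls were made as follows: active = mean Tm shift, scaled 0 neutral to 100 positive control, at about 1.3% or above, every replicate too (limit read from the data); inconclusive = no clear call, values can overlap the other calls; inactive = the rest.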

Target: Fibroblast growth factor 22 (Homo sapiens) (UniProt Q9HCT0)
Assay: FGF22 ligand-induced thermal stabilization – biophysical, thermal shift, single point, FGF22 synaptogenesis inhibitor project, primary screen (AID 651658)
Conditions: recombinant FGF22 thermal shift, SYPRO orange fluorescence; at 9.99 µM; stronger effect = higher value; percent of sucrose octasulfate shift, DMSO zero

Fibroblast growth factor 22 (Homo sapiens), sequence (Q9HCT0 whole entry, looked up): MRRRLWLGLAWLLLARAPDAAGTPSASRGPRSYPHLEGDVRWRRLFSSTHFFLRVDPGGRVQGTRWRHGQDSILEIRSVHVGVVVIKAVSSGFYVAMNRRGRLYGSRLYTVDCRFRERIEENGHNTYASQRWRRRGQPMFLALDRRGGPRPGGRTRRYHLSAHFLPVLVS

First: CN1c2ccc(C#Cc3cccnc3)cc2[C@H]2[C@H](CCN2S(=O)(=O)c2ccccc2)[C@@H]1CO
Second: O=C(c1cccnc1)N1C[C@H]2[C@@H](c3ccccc31)[C@@H](CO)N2C(=O)Nc1ccccc1F
The activity (Tm shift, normalised) of the first is higher: -0.293% for the first, -0.686% for the second.

Compared with C[C@H](CO)N1C[C@H](C)[C@H](CN(C)Cc2ccccc2)OCCCC[C@H](C)Oc2ccc(NC(=O)CCC(F)(F)F)cc2C1=O, COc1ccc(S(=O)(=O)N(C)C[C@H]2OCCCC[C@H](C)Oc3ccc(NC(=O)CCC(F)(F)F)cc3C(=O)N([C@@H](C)CO)C[C@@H]2C)cc1 is higher in activity (Tm shift, normalised): -0.091% for the first, 0.44% for the second.

First: Cn1cncc1COC(=O)c1ccc(Cl)cc1
Second: O=C(CC(=O)c1cccnc1)c1ccccc1
The activity (Tm shift, normalised) of the first is higher: 0.094% for the first, -0.031% for the second.

First: C[C@@H](O)C#Cc1ccc([C@H]2[C@H](CO)N3CCCCN(C(=O)c4ccc(F)cc4)C[C@@H]23)cc1
Second: COCC#Cc1ccc([C@H]2[C@H]3CN(Cc4ccncc4)CCCCN3[C@H]2CO)cc1
The activity (Tm shift, normalised) of the first is lower: 0.261% for the first, 0.633% for the second.

Compared with O=C(Nc1ccccc1F)N1C[C@@H]2[C@H](c3ccccc31)[C@@H](CO)N2C(=O)Nc1ccccc1, COc1ccccc1NC(=O)N1C[C@@H](O)COC[C@H]2O[C@@H](CC(=O)NCc3ccccc3)CC[C@@H]21 is higher in activity (Tm shift, normalised): -0.294% for the first, -0.018% for the second.

Going from C/C=C/c1cccc(-c2nc(C(=O)NCCN3CCCCC3)cc3c2[C@@H](CCO)N([S@](=O)C(C)(C)C)C3)c1 to C[C@@H]1CN([C@H](C)CO)C(=O)c2cc(NC(=O)C3CCCCC3)ccc2O[C@H]1CN(C)C(=O)Nc1ccccc1, the activity (Tm shift, normalised) falls from 0.178% to -0.036%.

First: C[C@@H]1CCCCO[C@@H](CN(C)C(=O)Nc2ccc(C(F)(F)F)cc2)[C@H](C)CN([C@@H](C)CO)C(=O)c2cc(N(C)C)ccc2O1
Second: COc1ccc(S(=O)(=O)N(C)C[C@@H]2OCCCC[C@@H](C)Oc3ccc(NC(=O)c4ccccc4)cc3C(=O)N([C@@H](C)CO)C[C@H]2C)cc1
The activity (Tm shift, normalised) of the first is lower: -1.45% for the first, 0.83% for the second.

Compared with C[C@@H](NC(=O)C[C@H]1C=C[C@H](NC(=O)C2CCOCC2)[C@H](CO)O1)c1ccccc1, O=C(N[C@H]1CC[C@@H](CCNS(=O)(=O)c2ccccc2)O[C@@H]1CO)c1cnccn1 is lower in activity (Tm shift, normalised): -0.059% for the first, -0.268% for the second.

First: COc1ccccc1NC(=O)CSc1nnc(CNC(=O)c2ccccc2F)o1
Second: Cc1ccc(NC(=O)CSc2nnc(CNC(=O)c3ccccc3F)o2)cc1Cl
The activity (Tm shift, normalised) of the first is higher: 0.09% for the first, 0.074% for the second.

First: C[C@H](CO)N1C[C@H](C)[C@@H](CN(C)C(=O)Nc2ccc3c(c2)OCO3)Oc2ccc(NS(=O)(=O)c3ccc(Cl)cc3)cc2C1=O
Second: CCS(=O)(=O)Nc1ccc2c(c1)C(=O)N(C)[C@H]1CC[C@@H](CC(=O)Nc3ccccc3)O[C@H]1CO2
The activity (Tm shift, normalised) of the first is higher: 0.554% for the first, 0.176% for the second.

Going from Cc1nc(Cl)c(C#N)c2c1CCCC2 to CCN(CC(=O)Nc1ccc(Cl)c(S(=O)(=O)N(C)C)c1)Cc1nc2ccccc2c(=O)[nH]1, the activity (Tm shift, normalised) rises from -0.106% to 0.133%.

First: O=C(C[C@@H]1CC[C@@H]2[C@H](COC[C@@H](O)CN2Cc2ccccc2)O1)NCCc1ccccc1
Second: O=C(C[C@@H]1CC[C@@H]2[C@H](COC[C@H](O)CN2S(=O)(=O)c2ccccc2F)O1)NCc1ccccc1F
The activity (Tm shift, normalised) of the first is lower: -0.247% for the first, -0.237% for the second.

Compared with CC(OC(=O)CCCc1c[nH]c2ccccc12)C(=O)Nc1ccc(S(N)(=O)=O)cc1 (stereo not given), O=C(COC(=O)CCc1c[nH]c2ccccc12)Nc1cccc(Cl)c1 is higher in activity (Tm shift, normalised): -0.822% for the first, 0.175% for the second.

Compared with COc1ccc(S(=O)(=O)N[C@H]2CC[C@H](CCn3cc(C(C)C)nn3)O[C@@H]2CO)cc1, CCN(CC(=O)Nc1cccc(S(N)(=O)=O)c1)Cc1nc2ccccc2c(=O)[nH]1 is higher in activity (Tm shift, normalised): 0.529% for the first, 42.3% for the second.

In the case of COCC(=O)N1[C@H](CO)[C@@H](c2ccccc2)C12CN(Cc1cc(F)ccc1F)C2, the activity (Tm shift, normalised) is reported as -0.224%.

O=C(OCc1cc(Cl)ccc1OC(F)F)c1cccnc1 was tested, and the activity (Tm shift, normalised) was 43.6% (active).
For O=C(Nc1ccccc1F)N1[C@H](CO)[C@H]2c3ccccc3NC[C@H]21, the activity (Tm shift, normalised) was 1.7% (active).
For Cc1ccc(NC(=O)CSc2nnc(CNC(=O)c3ccccc3F)o2)cc1, the activity (Tm shift, normalised) was 44% (active).
For COCc1c(N)c(C)nc(Cl)c1C#N, the activity (Tm shift, normalised) was 43% (active).
NS(=O)(=O)c1ccc(NC(=O)COC(=O)CCc2c[nH]c3ccccc23)cc1 was tested, and the activity (Tm shift, normalised) was 43.3% (active).
In the case of CCN(CC(=O)NC(=O)NCc1ccccc1)Cc1nc2ccccc2c(=O)[nH]1, the activity (Tm shift, normalised) is reported as 43% (active).
